# Screening results as filed in PubChem BioAssay.
# Compounds with a hit are over-represented: about 17% of the library has one in this group of screens.
# TGFb inhibitor – TGF-b pathway inhibition; HepG2 CAGA-GFP TGF-b/SMAD3 reporter, GFP fluorescence, 18 h; TGF-beta stimulated, 500 pg/mL final; hit rate 1.2% among 410,000; AID 588855; Potency, µM (series often up to 46.1 µM), for the others: at the top dose activity, negative = inhibition, hits mostly inhibitors; further: on the % scale 0 is the no-effect control and ±100 the full control effect; nearly all actives have a fitted effect of over 65% in size
#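 Inhibition was scored as loss of TGF-beta-induced (500 pg/mL final, 18 hours, 37 degrees C) GFP in HEPG2 cells carrying a CAGA-GFP reporter, in DMEM with 1% FBS. Well GFP was summed per cell; Activity was normalised to unstimulated and stimulated DMSO wells, then concentration-response fitting.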
# TDP1 cell CPT – growth inhibition of DT40 Tdp1-/-;hTDP1 cells with camptothecin (screen for TDP1 inhibitors); chicken DT40 Tdp1-/-;hTDP1 cells + 20 nM CPT, ATP luminescence, 48 h; Potency, µM (doses to about 46.2 µM), for the others: at the top dose activity change, negative = growth inhibition, usual class: inhibitors; hit rate 12% among 420,000; AID 686979; further: on the % scale 0 is the no-effect control and ±100 the full control effect; nearly all actives have a fitted effect of over 55% in size
#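 Chicken DT40 Tdp1-/- cells stably complemented with human TDP1 were seeded at 400 cells/well in medium containing 20 nM camptothecin, exposed to pin-transferred compounds, and grown at 37 °C for at least 48 hr. Viability was read as ATP luminescence.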
# HT1080-NT tox – kills 2HG-producing HT-1080-NT fibrosarcoma cells; HT-1080-NT fibrosarcoma viability, CellTiter-Glo ATP luminescence, 48 h; Potency, µM (titrated, usually from 46.1 µM), without a hit: top-dose activity, negative = less viability, hits mostly cytotoxic; hit rate 1.6% among 360,000; AID 686970;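 further: NT is the 2HG producing partner of a matched IDH1 knockdown line; 0% = DMSO-treated cells and -100% = media-only wells without cells; nearly all actives have a fitted effect of over 55% in size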
#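 Luminescent CellTiter-Glo readout after 48 hours of compound exposure at 37 degrees C defined viability of HT-1080-NT cells. Activity was normalized to DMSO wells and cell-free media wells; concentration-response curves were fitted and assigned curve classes.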
# HepG2 tox – HepG2 cytotoxicity, counter-screen for TGF-b inhibitors; HepG2 CAGA-GFP viability, ATP luminescence, 18 h; Potency, µM (titrated, usually from 46.1 µM), inactives show top-dose activity change, negative = cytotoxicity, actives largely listed as cytotoxic; hit rate 0.76% among 410,000; AID 588856
#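 HepG2 CAGA-GFP cells (1000/well, DMEM with 1% FBS) received compound, then TGF-beta at 500 pg/mL final, and were incubated 18 hours at 37 degrees C. Viability was read by CellTiter-Glo luminescence. Media-only wells were set as complete cell-killing and DMSO as no toxicity.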
# DT40 TDP1 no CPT – qHTS for Inhibitors of human tyrosyl-DNA phosphodiesterase 1 (TDP1): qHTS in cells in absence of CPT; DT40 Tdp1-/- hTDP1 cells, no CPT, ATP luminescence, 48 h; Potency, µM (doses to about 46.2 µM), for the others: at the highest dose activity change, negative = growth inhibition, most hits filed as inhibitors; hit rate 15% among 420,000; AID 686978, 2013; further: on the % scale 0 is the no-effect control and ±100 the full control effect; nearly all actives have a fitted effect of over 55% in size
#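 Chicken DT40 Tdp1-/- cells complemented with human TDP1, screened without camptothecin (DMSO vehicle only), 400 cells/well. Compounds pin-transferred, cells incubated at 37 °C for at least 48 hr. Growth read as ATP-dependent luminescence (CellTiter-Glo, 30 min at RT).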
# HT1080 IDH1KD tx – HT-1080 IDH1 knockdown cell toxicity (counter line); Potency, µM (series often up to 46.1 µM), for the others: at the top dose activity, negative = toxicity, usual class: cytotoxic; hit rate 2% among 360,000; HT-1080 IDH1 knockdown viability, ATP luminescence, 48 h;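 further: 0% = DMSO wells and -100% = cell-free medium wells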
#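 IDH1KD HT-1080 cells, 750/well, RPMI + 5% FBS; compound pinned after 2 h settling; 48 h, 37 °C; CellTiter-Glo luminescence; % activity normalised to DMSO and no-cell wells; curves fitted, classed by r2 and efficacy.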
# Active calls of the source: *; ? = inconclusive; . = no result shown. The call rests on the fitted dose curve; in most records, active means well fitted curve in the direction sought with a large enough effect; inconclusive means small, poorly fitted or top-dose-only effect, or another doubt; inactive means no such curve, though single readings can be large; an effect the other way counts as inactive or inconclusive. Potency means the concentration at half of the fitted maximal effect.
SMILES,TGFb inhibitor,TDP1 cell CPT,HT1080-NT tox,HepG2 tox,DT40 TDP1 no CPT,HT1080 IDH1KD tx
O=C(NCc1nc(-c2ccc(C(F)(F)F)cc2)no1)Nc1cc(Cl)cc(Cl)c1,?,10.3µM*,?,-85.0%,11.6µM*,?
COc1ccc(C)cc1N(CC(=O)Nc1cccc(N(C)S(C)(=O)=O)c1)S(C)(=O)=O,?,20.6µM*,?,-40.2%,?,?
CCC(=O)Nc1cccc(C(=O)/C=C/c2cccs2)c1,?,?,-6.7%,-34.5%,20.6µM*,-10.3%
COc1ccc(Nc2nc(NN)nc(Nc3ccc(OC)cc3)n2)cc1,12.2%,?,-19.9%,-7.2%,13µM*,-7.3%
Cc1ccccc1CSCC(Nc1ccc(C(=O)O)cc1[N+](=O)[O-])C(=O)O (stereo not drawn),?,-17.7%,6.1%,-0.8%,0.6%,10.8%
CC1=CC(C)(C)Nc2ccc(OC(=O)CN3C(=O)c4cccc5cccc(c45)C3=O)cc21,-4.4%,2.91µM*,-0.2%,-18.8%,2.59µM*,-15.3%
Cc1ccc(S(=O)(=O)NCCC(=O)Nc2ccncc2)cc1C,-0.5%,?,-16.3%,-15.6%,?,-3.4%
COCCNc1nc2c(c(=O)[nH]c(=O)n2C)n1CCCc1ccccc1,-19.6%,-19.9%,7.3%,19.1%,2.0%,14.8%
COC(=O)[C@]1(Cc2ccccc2)N[C@H](CN(C)C(=O)Nc2ccc(C(F)(F)F)cc2)[C@@H]2C(=O)N(C)C(=O)[C@@H]21,3.6%,11.6µM*,-3.0%,-19.8%,?,-9.2%
CC(C)CN(CC(C)C)S(=O)(=O)N1CCC(C(=O)NCCc2ccc(Cl)cc2)CC1,?,?,-27.4%,-27.8%,?,?
Cc1cc(C)cc(OCC(=O)NNC(=O)c2ccccn2)c1,?,9.2µM*,?,-10.3%,6.51µM*,-27.3%
Cc1c(C)n(Cc2ccc(F)cc2)c2ccc(C(=O)NCCCN3CCOCC3)cc12,-25.6%,?,-18.2%,-23.3%,16.4µM*,?
Cc1sc2nc3ccc(NCc4ccco4)nn3c(=O)c2c1C,2.5%,?,-0.6%,6.6%,20.6µM*,-8.4%
O=C(Cc1ccc(Br)cc1)NC1CCSC1=O (stereo not drawn),4.1%,2.7%,3.4%,2.2%,0.8%,-0.1%
COC(=O)c1nn(-c2ccccc2)c(=O)cc1Oc1ccccc1,?,-1.5%,-6.6%,-6.3%,-14.3%,-12.3%
CC1Nc2ncnc(N3CCN(c4ccccc4)CC3)c2N(Cc2ccc(Cl)cc2)C1=O (stereo not drawn),-27.0%,?,-19.0%,-17.6%,18.4µM*,-12.1%
Cc1c(Cl)c([N+](=O)[O-])nn1CCCC(=O)Nc1cc(Oc2ccccc2)cc([N+](=O)[O-])c1,9.2%,20.6µM*,-0.7%,-4.1%,?,-0.2%
O=c1[nH]c(CN2CCN(c3ccc(O)cc3)CC2)nc2scc(-c3ccc(Cl)cc3)c12,?,3.66µM*,?,1.4%,4.61µM*,20.6µM*
CCCS(=O)(=O)Nc1cc(-c2cn3ccc(C)cc3n2)ccc1C,.,-7.1%,.,-32.9%,?,.
Clc1cccc(-c2nc3ccc(Br)cn3c2Cc2ccccc2)c1,?,?,-28.0%,-4.6%,?,-15.1%
O=S(=O)(Cc1nnnn1-c1ccc(Br)cc1)c1ccccc1,-6.6%,-12.3%,-2.5%,-36.8%,-8.9%,0.2%
OCCNc1nc(-c2cccs2)nc2ccccc12,.,10.5%,-4.6%,.,-16.5%,-4.6%
CC(C)N1C(=O)C(Cc2nc3ccccc3c(=O)n2-c2ccccc2)c2ccccc21 (stereo not drawn),-3.0%,?,-6.9%,-27.0%,-20.8%,-5.5%
CCOC(=O)N1CCN(C(=O)CN(Cc2ccc(Cl)cc2)S(=O)(=O)c2ccc(C)cc2)CC1,-1.9%,15.8µM*,-1.9%,-5.6%,?,2.1%
